Experimental data taken from the supplement of paper PMC3545927.
The list shows a part of the results. No count for the full screen is at hand.

Biological target: furin, P09958
Assay: furin cleavage Z-score vs untreated control; higher = more cleavage, active = 3.5 or more, inactive = 1 or less, 8 variable residues between constant flanks
Protocol: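 Multiplexed peptide-cDNA fusion cleavage assay. 8-mer variable peptides flanked by constant Cys-Ala (N-term) and Ala-Gly-Asn-Ala-Ser-Ala-Ser-Ala (C-term) and conjugated to a cDNA oligonucleotide were bead-immobilised via the N-terminus. They were treated with purified furin at a 1:10 enzyme:substrate ratio in 50 mM HEPES pH 7.5, 1 mM CaCl2, 100 mM NaCl for 7.5, 15 or 30 min. Released cDNA was counted by next-generation sequencing, and log counts versus no-furin controls were lowess-adjusted and converted to robust Z-scores.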

Sequence of furin, P09958 (P09958 whole entry): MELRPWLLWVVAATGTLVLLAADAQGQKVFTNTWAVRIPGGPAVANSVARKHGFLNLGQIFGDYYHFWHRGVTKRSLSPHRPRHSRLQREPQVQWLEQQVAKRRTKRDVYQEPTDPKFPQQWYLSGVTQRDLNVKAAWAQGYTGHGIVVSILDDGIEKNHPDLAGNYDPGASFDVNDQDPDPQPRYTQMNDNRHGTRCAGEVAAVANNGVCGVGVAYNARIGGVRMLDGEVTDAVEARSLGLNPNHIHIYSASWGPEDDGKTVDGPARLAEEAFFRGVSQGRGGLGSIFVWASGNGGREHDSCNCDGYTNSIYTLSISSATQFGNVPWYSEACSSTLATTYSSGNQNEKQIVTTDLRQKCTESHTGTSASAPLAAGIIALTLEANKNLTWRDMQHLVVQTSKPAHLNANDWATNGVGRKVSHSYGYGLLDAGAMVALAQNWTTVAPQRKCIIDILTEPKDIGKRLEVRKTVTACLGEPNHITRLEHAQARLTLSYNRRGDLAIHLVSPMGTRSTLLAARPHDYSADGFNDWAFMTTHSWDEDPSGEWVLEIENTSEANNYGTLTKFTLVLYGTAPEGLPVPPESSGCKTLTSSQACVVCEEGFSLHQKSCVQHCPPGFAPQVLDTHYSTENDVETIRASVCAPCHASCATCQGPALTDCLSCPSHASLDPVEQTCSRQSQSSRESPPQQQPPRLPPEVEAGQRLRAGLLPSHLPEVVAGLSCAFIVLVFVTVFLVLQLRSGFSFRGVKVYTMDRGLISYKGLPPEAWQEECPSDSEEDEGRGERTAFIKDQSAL

Sequence | furin cleavage Z-score (7.5 min) | furin cleavage Z-score (15 min) | furin cleavage Z-score (30 min)
CAHPDATYSRAGNASASA [HC455] | -0.242 (inactive) | -1.51 (inactive) | -2.12 (inactive)
CAMPRRRGRFAGNASASA [FS-1037] | -0.497 (inactive) | 1.44 | 2.55
CAQRSRQKKTAGNASASA [FS-1392] | -1.4 (inactive) | -0.885 (inactive) | 0.286 (inactive)
CAQWIRVKRTAGNASASA [FS-372] | 10 (active) | 8.77 (active) | 8.64 (active)
CALWSRYGRFAGNASASA [FS-1034] | 0.532 (inactive) | 1.92 | -0.157 (inactive)
CAPGSRKARFAGNASASA [FS-280] | 7.61 (active) | 8.81 (active) | 9.66 (active)
CATRSRRGRFAGNASASA [FS-204] | 2.71 | 5.35 (active) | 4.64 (active)
CAPWITPRCLAGNASASA [HC461] | 1.9 | 1.18 | 0.0858 (inactive)
CASWTGALVTAGNASASA [HC1373] | 1.05 | 1.42 | 0.57 (inactive)
CASWNRVARTAGNASASA [FS-199] | 4.98 (active) | 4.02 (active) | 5.03 (active)
CAPMSRGDRFAGNASASA [FS-701] | -0.701 (inactive) | -0.0648 (inactive) | 0.556 (inactive)
CAHHNLVYSTAGNASASA [HC1387] | 0.206 (inactive) | 0.355 (inactive) | 0.257 (inactive)
